Assay results taken from PubChem BioAssay (Tox21).
Records with an inconclusive call do not appear. A call without a number means that no potency is given here. Active and inactive are the calls of the source. Unless noted, calls follow the shape of the dose curve; as a rule, active = well fitted curve in the direction sought with a large enough effect in the repeat runs; inconclusive = weak or mixed curves; inactive = no such curve, though single readings can be large; an effect the other way counts as inactive or inconclusive.

Columns and labels:
[1] = qHTS assay to identify small molecule antagonists of the glucocorticoid receptor (GR) signaling pathway - cell viability counter screen (AID 720693); also: nearly all actives have a fitted effect of over 55% in size
[2] = qHTS assay for identifying genotoxic compounds that show differential cytotoxicity against isogenic chicken DT40 cell lines with known DNA damage response pathways - wild type cell line (AID 743012); also: nearly all actives have a fitted effect of over 60% in size; also: potency is read from the fitted curve at half-maximal effect
Outline: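 Wild-type DT40 cells (300/well) exposed to compounds for 40 hours at 37 C/5% CO2. Viability read by CellTiter-Glo luminescence after 30 min at room temperature.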

[3] = qHTS assay for identifying genotoxic compounds that show differential cytotoxicity against isogenic chicken DT40 cell lines with known DNA damage response pathways - Rev3 mutant cell line (AID 743014); also: nearly all actives have a fitted effect of over 55% in size; also: potency is read from the fitted curve at half-maximal effect
[4] = qHTS assay for identifying genotoxic compounds that show differential cytotoxicity against isogenic chicken DT40 cell lines with known DNA damage response pathways - Rad54/Ku70 mutant cell line (AID 743015); also: nearly all actives have a fitted effect of over 60% in size; also: potency is read from the fitted curve at half-maximal effect
[5] = qHTS assay to identify small molecule antagonists of the androgen receptor (AR) signaling pathway - cell viability counter screen (AID 743033; also: nearly all actives have a fitted effect of over 45% in size)
[6] = qHTS assay to identify small molecule antagonists of the androgen receptor (AR) signaling pathway using the MDA cell line - cell viability counter screen (AID 743041; also: nearly all actives have a fitted effect of over 45% in size; also: potency is read from the fitted curve at half-maximal effect)
Outline: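 MDA-kb2 AR-luc human breast carcinoma cells (MMTV-luciferase, AR/GR responsive) were treated with compounds plus R1881 agonist for 16 h at 37 °C. Viability was read as CellTiter-Fluor fluorescence in the same wells as the reporter assay.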

[7] = qHTS assay to identify small molecule antagonists of the thyroid receptor (TR) signaling pathway - cell viability counter screen (AID 743064); also: nearly all actives have a fitted effect of over 50% in size; also: potency is read from the fitted curve at half-maximal effect
Outline: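 Fluorescence from CellTiter-Fluor, added after 23.5 h exposure at 37 °C, reported viability of GH3.TRE-Luc cells co-treated with compound and 1 nM T3. Measured in the same wells as the luciferase TR readout.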

[8] = qHTS assay to identify small molecule antagonists of the thyroid receptor (TR) signaling pathway (AID 743065); also: nearly all actives have a fitted effect of over 55% in size; also: potency is read from the fitted curve at half-maximal effect
Outline: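 GH3.TRE-Luc rat pituitary cells carrying two TR response elements driving luciferase were plated for 4 h, given compound plus 1 nM T3 (final), and incubated 23.5 h at 37 C. ONE-Glo luminescence measured reporter inhibition; CellTiter-Fluor fluorescence tracked cytotoxicity.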

[9] = tested on: thyroid hormone receptor (rat, GH3 cells); assay: qHTS assay to identify small molecule agonists of the thyroid receptor (TR) signaling pathway (AID 743066; calls by dose curve)
[10] = qHTS assay to identify small molecule antagonists of the estrogen receptor alpha (ER-alpha) signaling pathway - cell viability counter screen (AID 743074; calls by dose curve; also: nearly all actives have a fitted effect of over 45% in size)
Aromatase (Homo sapiens) = Aromatase (Homo sapiens) (UniProt P11511); assay: qHTS assay to identify aromatase inhibitors (AID 743083); also: nearly all actives have a fitted effect of over 55% in size
Chain of Aromatase (Homo sapiens) (P11511 whole entry, looked up): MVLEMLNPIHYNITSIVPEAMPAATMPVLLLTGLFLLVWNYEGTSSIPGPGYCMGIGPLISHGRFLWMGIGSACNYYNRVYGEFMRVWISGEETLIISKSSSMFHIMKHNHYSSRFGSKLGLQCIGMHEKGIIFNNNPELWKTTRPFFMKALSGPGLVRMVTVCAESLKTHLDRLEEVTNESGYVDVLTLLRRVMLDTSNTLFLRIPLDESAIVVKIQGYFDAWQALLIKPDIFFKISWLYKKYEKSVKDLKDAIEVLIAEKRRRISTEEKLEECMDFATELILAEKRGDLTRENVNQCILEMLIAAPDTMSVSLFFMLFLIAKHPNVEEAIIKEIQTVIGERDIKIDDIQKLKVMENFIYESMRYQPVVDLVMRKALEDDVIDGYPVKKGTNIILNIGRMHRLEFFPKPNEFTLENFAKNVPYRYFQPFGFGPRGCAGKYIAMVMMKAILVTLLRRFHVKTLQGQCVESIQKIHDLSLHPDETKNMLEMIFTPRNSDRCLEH

[11] = biological target: Estrogen receptor (Homo sapiens) (UniProt P03372); assay: qHTS assay to identify small molecule antagonists of the estrogen receptor alpha (ER-alpha) signaling pathway (AID 743069; active = well fitted curve in the direction sought with a large enough effect in the signal ratio in the repeat runs, not every such curve was filed as active; the % refers to the signal ratio)
Chain of Estrogen receptor (Homo sapiens) (P03372 whole entry, looked up): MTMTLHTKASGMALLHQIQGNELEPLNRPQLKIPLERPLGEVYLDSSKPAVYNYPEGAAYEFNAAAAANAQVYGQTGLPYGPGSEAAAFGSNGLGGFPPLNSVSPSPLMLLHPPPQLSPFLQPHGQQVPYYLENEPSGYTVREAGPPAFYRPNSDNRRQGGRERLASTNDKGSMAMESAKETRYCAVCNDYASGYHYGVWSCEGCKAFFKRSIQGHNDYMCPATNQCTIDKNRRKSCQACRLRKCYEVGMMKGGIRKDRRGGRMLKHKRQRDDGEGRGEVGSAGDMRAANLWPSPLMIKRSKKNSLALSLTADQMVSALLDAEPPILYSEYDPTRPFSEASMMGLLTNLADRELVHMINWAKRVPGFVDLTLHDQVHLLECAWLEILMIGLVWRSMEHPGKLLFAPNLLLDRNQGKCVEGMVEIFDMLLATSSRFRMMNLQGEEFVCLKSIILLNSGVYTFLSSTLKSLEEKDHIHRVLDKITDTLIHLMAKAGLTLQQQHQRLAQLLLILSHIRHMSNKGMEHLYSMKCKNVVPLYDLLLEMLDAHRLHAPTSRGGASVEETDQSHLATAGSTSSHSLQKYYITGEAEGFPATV
Outline: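 HEK293 cells stably carrying an ER-alpha-UAS-bla beta-lactamase reporter were pre-cultured overnight in 2% charcoal-stripped FBS medium. Test compounds in DMSO were added together with 17beta-estradiol for 18 hr at 37C. Read-out was fluorescence after 2 hr with LiveBLAzer B/G FRET substrate at room temperature.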

[12] = biological target: Estrogen receptor (Homo sapiens) (UniProt P03372); assay: qHTS assay to identify small molecule agonists of the estrogen receptor alpha (ER-alpha) signaling pathway (AID 743075; calls by dose curve)
[13] = biological target: Estrogen receptor (Homo sapiens) (UniProt P03372); assay: qHTS assay to identify small molecule agonists of the estrogen receptor alpha (ER-alpha) signaling pathway using the BG1 cell line (AID 743079); conditions: BG1Luc4E2 cells, ERE-luciferase agonist, 22 h; activation: at 70.3 µM (top of the series); also: nearly all actives have a fitted effect of over 20% in size
[14] = qHTS assay to identify small molecule antagonists of the estrogen receptor alpha (ER-alpha) signaling pathway using the BG1 cell line - cell viability counter screen (AID 743081);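 also: compound given together with 17beta-estradiol as the ER stimulus; nearly all actives have a fitted effect of over 45% in size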
[15] = biological target: Androgen receptor (Homo sapiens) (UniProt P10275); assay: qHTS assay to identify small molecule antagonists of the androgen receptor (AR) signaling pathway (AID 743035; active = well fitted inhibition curve with a large enough effect in the signal ratio in the repeat runs, not every such curve was filed as active; the % refers to the signal ratio; also: potency is read from the fitted curve at half-maximal effect)
Chain of Androgen receptor (Homo sapiens) (P10275 whole entry, looked up): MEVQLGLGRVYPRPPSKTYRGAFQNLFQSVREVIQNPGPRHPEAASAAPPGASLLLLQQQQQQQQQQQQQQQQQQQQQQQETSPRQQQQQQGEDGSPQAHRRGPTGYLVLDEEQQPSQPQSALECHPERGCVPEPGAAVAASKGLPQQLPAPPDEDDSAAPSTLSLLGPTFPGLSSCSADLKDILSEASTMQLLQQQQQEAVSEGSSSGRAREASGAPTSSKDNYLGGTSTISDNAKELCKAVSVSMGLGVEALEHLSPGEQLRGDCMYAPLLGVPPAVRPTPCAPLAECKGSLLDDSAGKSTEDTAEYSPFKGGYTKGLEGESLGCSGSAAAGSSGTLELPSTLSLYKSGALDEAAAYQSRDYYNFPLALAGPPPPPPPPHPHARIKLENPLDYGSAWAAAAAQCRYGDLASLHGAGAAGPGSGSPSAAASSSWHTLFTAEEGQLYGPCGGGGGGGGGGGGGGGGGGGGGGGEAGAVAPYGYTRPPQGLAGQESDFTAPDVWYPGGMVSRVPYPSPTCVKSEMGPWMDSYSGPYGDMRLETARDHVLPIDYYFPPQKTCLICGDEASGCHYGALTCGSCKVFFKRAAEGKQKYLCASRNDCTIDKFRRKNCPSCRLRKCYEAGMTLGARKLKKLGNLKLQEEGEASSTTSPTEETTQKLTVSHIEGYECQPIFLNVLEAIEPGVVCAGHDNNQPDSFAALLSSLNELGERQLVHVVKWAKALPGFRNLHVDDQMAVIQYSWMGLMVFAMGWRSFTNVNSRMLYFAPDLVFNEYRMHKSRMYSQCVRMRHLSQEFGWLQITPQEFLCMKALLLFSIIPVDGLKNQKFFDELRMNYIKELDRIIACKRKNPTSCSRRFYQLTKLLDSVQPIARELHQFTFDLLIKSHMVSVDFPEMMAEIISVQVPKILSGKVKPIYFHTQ
Outline: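 HEK293 cells stably carrying UAS-beta-lactamase reporter, 2,000/well, given compounds plus R1881 agonist and incubated 16 h at 37C. LiveBLAzer B/G FRET substrate then added for 2 h at room temperature before fluorescence reading.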

[16] = biological target: Androgen receptor (Homo sapiens) (UniProt P10275); assay: qHTS assay to identify small molecule antagonists of the androgen receptor (AR) signaling pathway using the MDA cell line (AID 743042; also: nearly all actives have a fitted effect of over 55% in size; also: potency is read from the fitted curve at half-maximal effect)
Outline: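 MDA-kb2 cells (human breast carcinoma, stably carrying an MMTV-luciferase reporter responsive to AR and GR) were plated at 3,000 cells/well and preincubated 5 hr at 37C, then given compound plus R1881 agonist for 16 h. ONE-Glo luminescence was read.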

[17] = biological target: Androgen receptor (Homo sapiens) (UniProt P10275); assay: qHTS assay to identify small molecule agonists of the androgen receptor (AR) signaling pathway (AID 743036; active = well fitted activation curve with a large enough effect in the signal ratio in the repeat runs, with a control signal flat, not every such curve was filed as active; the % refers to the signal ratio)
Outline: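 Fluorescence from a beta-lactamase FRET substrate served as read-out in AR-UAS-bla GripTite HEK293 cells. Cells were treated with DMSO-dissolved compounds for 16 h at 37C, then with LiveBLAzer B/G substrate for 2 h at room temperature.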

[18] = qHTS assay to identify small molecule antagonists of the estrogen receptor alpha (ER-alpha) signaling pathway using the BG1 cell line (AID 743080; calls by dose curve;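 also: BG1 cells stimulated with 17beta-estradiol alongside compound; nearly all actives have a fitted effect of over 25% in size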)
Outline: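 Luminescence from a 4×ERE-luciferase reporter in BG1-Luc-4E2 cells served as read-out. Cells, pre-cultured 5 days in stripped-serum phenol-red-free medium, were exposed to compound with 17beta-estradiol co-stimulation for 21.5 h at 37 C.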

| SMILES | Potency [1] | Potency [2] | Potency [3] | Potency [4] | Potency [5] | Potency [6] | Potency [7] | Potency [8] | Potency [9] | Potency [10] | Potency (Aromatase (Homo sapiens)) | Potency [11] | Potency [12] | Potency [13] | Potency [14] | Potency [15] | Potency [16] | outcome [17] | Potency [18] |
| --- | --- | --- | --- | --- | --- | --- | --- | --- | --- | --- | --- | --- | --- | --- | --- | --- | --- | --- | --- |
| [Cl-].[Cl-].[Sn+2] | inactive | inactive | inactive | inactive | inactive | inactive | inactive | inactive | inactive | inactive | inactive | – | – | – | – | – | – | – | – |
| Cc1cnc2c(C(=O)O)c(Cl)ccc2c1 | inactive | inactive | inactive | inactive | inactive | inactive | inactive | – | inactive | inactive | inactive | inactive | inactive | inactive | inactive | – | – | – | – |
| CCC(OC(C)=O)C(CC(C)NC)(c1ccccc1)c1ccccc1 (stereo not given) | inactive | 7.76 µM (active) | 15.5 µM (active) | 15.5 µM (active) | inactive | 27.5 µM (active) | – | 19.5 µM (active) | – | – | – | – | inactive | – | – | 49.4 µM (active) | 21.9 µM (active) | – | – |
| O=C(Nc1ccc(F)cc1F)c1cccnc1Oc1cccc(C(F)(F)F)c1 | inactive | inactive | inactive | inactive | inactive | inactive | inactive | inactive | inactive | inactive | inactive | – | – | – | inactive | – | – | – | – |
| CC(C)=CC1C(C(=O)OC(C#N)c2cccc(Oc3ccccc3)c2)C1(C)C (stereo not given) | inactive | inactive | inactive | inactive | inactive | inactive | inactive | – | inactive | – | inactive | – | – | – | inactive | inactive | inactive | inactive | – |
| CCN(CC)CCN1C(=O)CN=C(c2ccccc2F)c2cc(Cl)ccc21 | inactive | 6.68 µM (active) | 13.3 µM (active) | 26.6 µM (active) | inactive | inactive | 29.8 µM (active) | – | inactive | inactive | inactive | inactive | inactive | inactive | inactive | – | – | – | inactive |
| CCCCON=O | inactive | inactive | inactive | inactive | inactive | inactive | inactive | inactive | inactive | inactive | inactive | – | – | – | inactive | – | – | – | – |
| O=NN(CCO)CCO | inactive | inactive | inactive | inactive | inactive | inactive | – | inactive | inactive | inactive | inactive | inactive | inactive | inactive | inactive | inactive | inactive | inactive | inactive |
